Measured values reported in PubChem BioAssay (Tox21).
Results filed as inconclusive are left out. The source made the active and inactive calls. The call rests on the fitted dose curve; in most records, active means well fitted curve in the direction sought with a large enough effect in the repeat runs; inconclusive means weak or mixed curves; inactive means no such curve, though single readings can be large; an effect the other way counts as inactive or inconclusive.

Experiments:
[1] = molecular target: Cytochrome P450 2D6 (Homo sapiens) (UniProt P10635); assay: Cytochrome P450 Family 2 Subfamily D Member 6 (CYP2D6) small molecule antagonists: luciferase reporter qHTS assay (AID 1671196); further: nearly all actives have a fitted effect of over 50% in size; further: potency means the concentration at half of the fitted maximal effect; on activity change, negative = inhibition: series mostly up to about 120 µM
Cytochrome P450 2D6 (Homo sapiens), sequence (P10635 whole entry, looked up): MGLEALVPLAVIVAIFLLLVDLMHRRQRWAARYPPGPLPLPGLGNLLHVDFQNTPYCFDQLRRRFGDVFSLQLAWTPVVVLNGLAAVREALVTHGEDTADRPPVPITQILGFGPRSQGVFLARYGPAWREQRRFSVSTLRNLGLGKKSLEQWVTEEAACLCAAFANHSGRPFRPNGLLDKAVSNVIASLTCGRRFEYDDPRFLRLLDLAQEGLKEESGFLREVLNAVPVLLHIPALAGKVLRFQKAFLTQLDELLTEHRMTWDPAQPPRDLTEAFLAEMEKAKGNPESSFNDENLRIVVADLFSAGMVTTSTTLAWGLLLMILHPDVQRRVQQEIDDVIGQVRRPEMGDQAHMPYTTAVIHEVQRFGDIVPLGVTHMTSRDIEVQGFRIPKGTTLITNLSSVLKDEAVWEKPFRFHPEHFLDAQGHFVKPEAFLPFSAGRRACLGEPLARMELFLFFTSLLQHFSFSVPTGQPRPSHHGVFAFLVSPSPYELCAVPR
Procedure, shortened: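 Each well received CYP2D6 with its proluciferin substrate and chemical, sat 10 min, then got NADPH regeneration solution for 1 h at room temperature. Luminescence in RLU served as the activity measure.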

[2] = molecular target: Cytochrome P450 2C19 (Homo sapiens) (UniProt P33261); assay: Cytochrome P450 Family 2 Subfamily C Member 19 (CYP2C19) small molecule antagonists: luciferase reporter qHTS assay (AID 1671197); further: nearly all actives have a fitted effect of over 65% in size; further: potency means the concentration at half of the fitted maximal effect; on activity change, negative = inhibition: series mostly up to about 120 µM
Cytochrome P450 2C19 (Homo sapiens), sequence (P33261 whole entry, looked up): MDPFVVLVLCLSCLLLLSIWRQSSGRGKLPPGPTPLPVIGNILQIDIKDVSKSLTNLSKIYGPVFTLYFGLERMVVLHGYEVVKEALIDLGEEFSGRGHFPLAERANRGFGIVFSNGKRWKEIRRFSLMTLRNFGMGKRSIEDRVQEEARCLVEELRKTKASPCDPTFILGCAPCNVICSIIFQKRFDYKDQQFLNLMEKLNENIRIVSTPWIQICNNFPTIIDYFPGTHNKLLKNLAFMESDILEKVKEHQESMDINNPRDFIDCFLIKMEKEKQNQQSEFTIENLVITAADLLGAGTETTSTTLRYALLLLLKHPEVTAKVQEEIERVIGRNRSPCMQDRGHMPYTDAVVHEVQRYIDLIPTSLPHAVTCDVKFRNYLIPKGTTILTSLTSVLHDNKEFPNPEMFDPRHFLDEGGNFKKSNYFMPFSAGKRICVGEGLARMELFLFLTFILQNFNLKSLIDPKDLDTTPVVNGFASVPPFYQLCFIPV
Procedure, shortened: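 Enzyme-substrate mix with proluciferin substrate (P450-Glo CYP2C19 system) preincubated with compounds 10 min at room temperature; NADPH regeneration solution added, 37C for 1 h; detection reagent stops reaction, luminescence read after 20 min. Ketoconazole positive control.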

[3] = molecular target: Cytochrome P450 2C9 (Homo sapiens) (UniProt P11712); assay: Cytochrome P450 Family 2 Subfamily C Member 9 (CYP2C9) small molecule antagonists: luciferase reporter qHTS assay (AID 1671198); further: nearly all actives have a fitted effect of over 50% in size; further: potency means the concentration at half of the fitted maximal effect; on activity change, negative = inhibition: series mostly up to about 120 µM
Cytochrome P450 2C9 (Homo sapiens), sequence (P11712 whole entry, looked up): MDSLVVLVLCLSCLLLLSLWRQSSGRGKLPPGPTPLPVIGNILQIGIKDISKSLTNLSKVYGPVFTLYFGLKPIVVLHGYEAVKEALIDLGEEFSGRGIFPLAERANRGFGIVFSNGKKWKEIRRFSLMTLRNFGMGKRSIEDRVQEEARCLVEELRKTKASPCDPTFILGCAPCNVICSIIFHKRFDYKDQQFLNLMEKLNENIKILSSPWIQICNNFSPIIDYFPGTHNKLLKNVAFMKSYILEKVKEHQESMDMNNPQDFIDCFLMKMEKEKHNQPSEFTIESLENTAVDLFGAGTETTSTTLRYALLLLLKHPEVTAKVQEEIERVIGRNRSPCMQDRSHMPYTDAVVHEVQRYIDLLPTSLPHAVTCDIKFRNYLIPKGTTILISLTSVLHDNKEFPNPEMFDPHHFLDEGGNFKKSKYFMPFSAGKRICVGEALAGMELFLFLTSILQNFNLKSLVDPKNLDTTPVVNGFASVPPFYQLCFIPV
Procedure, shortened: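 P450-Glo proluciferin substrate with CYP2C9 enzyme; 10 min RT preincubation, then NADPH regeneration 1 h at 37C; luciferin detection reagent 20 min RT, luminescence in relative luminescence units.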

[4] = molecular target: Voltage-gated inwardly rectifying potassium channel KCNH2 (Homo sapiens) (UniProt Q12809); assay: Human Ether-a-go-go-Related Gene (hERG) channel small molecule antagonists: fluorescence cell-based qHTS assay (AID 1671200);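 further: hERG-expressing U2OS cells given a thallium stimulus after FluxOR II dye loading; series mostly up to about 77 µM; nearly all actives have a fitted effect of over 50% in size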
Voltage-gated inwardly rectifying potassium channel KCNH2 (Homo sapiens), sequence (Q12809 whole entry, looked up): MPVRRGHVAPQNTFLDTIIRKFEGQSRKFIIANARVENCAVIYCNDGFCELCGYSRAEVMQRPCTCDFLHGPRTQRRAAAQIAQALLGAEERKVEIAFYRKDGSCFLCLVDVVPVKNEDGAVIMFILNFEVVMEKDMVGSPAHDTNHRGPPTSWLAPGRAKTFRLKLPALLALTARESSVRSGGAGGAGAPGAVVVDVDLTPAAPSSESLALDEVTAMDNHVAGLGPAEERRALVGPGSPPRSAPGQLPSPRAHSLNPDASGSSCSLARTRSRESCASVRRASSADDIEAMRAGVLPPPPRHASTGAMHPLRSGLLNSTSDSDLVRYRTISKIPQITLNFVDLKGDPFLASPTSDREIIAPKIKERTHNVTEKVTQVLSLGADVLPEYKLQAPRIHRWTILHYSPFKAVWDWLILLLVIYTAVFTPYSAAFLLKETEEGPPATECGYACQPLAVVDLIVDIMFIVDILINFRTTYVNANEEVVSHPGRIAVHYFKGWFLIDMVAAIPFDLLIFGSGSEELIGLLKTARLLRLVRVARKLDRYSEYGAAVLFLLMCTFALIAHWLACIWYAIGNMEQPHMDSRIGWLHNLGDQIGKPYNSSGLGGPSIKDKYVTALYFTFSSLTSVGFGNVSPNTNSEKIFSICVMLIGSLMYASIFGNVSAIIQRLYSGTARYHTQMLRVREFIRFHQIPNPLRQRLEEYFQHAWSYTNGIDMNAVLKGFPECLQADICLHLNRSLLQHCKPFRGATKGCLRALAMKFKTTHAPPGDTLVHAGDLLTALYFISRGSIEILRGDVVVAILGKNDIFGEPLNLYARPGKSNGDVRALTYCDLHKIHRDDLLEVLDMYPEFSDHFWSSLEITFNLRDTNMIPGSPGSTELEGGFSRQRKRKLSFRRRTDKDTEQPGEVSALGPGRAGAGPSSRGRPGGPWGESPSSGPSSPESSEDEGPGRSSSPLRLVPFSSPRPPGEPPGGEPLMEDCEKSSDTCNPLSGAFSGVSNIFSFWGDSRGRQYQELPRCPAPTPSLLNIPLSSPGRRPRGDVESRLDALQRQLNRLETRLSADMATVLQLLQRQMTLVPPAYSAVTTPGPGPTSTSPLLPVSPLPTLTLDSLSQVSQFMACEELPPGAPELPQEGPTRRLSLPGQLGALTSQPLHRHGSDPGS
Procedure, shortened: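 U2OS cells expressing the channel were plated at 1000 cells/well, incubated overnight at 37 C, then loaded with FluxOR II thallium-sensitive dye for 1 h at room temperature in the dark, with a further 10 min at room temperature before stimulation.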

[5] = molecular target: Cytochrome P450 3A4 (Homo sapiens) (UniProt P08684); assay: Cytochrome P450 Family 3 Subfamily A Member 4 (CYP3A4) small molecule antagonists: luciferase reporter qHTS assay (AID 1671201); further: nearly all actives have a fitted effect of over 50% in size; further: potency means the concentration at half of the fitted maximal effect; on activity change, negative = inhibition: series mostly up to about 120 µM
Cytochrome P450 3A4 (Homo sapiens), sequence (P08684 whole entry, looked up): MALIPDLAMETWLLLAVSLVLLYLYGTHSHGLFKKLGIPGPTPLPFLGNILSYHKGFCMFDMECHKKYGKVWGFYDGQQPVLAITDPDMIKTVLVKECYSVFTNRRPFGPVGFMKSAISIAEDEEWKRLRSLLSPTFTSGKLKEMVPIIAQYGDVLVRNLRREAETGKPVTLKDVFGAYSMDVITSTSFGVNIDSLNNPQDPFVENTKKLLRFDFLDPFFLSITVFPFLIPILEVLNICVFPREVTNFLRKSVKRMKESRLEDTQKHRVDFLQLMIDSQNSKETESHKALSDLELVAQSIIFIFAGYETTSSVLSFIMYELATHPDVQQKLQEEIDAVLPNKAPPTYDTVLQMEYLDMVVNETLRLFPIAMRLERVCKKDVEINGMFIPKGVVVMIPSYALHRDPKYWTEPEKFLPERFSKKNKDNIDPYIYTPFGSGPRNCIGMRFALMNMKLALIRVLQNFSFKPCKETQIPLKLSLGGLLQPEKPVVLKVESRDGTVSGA
Procedure, shortened: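 P450-Glo CYP3A4 system with proluciferin substrate; compounds preincubated 10 min RT with enzyme-substrate mix, then NADPH regeneration added for 1 h RT. Detection reagent 20 min, luminescence read as relative luminescence units.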

[6] = molecular target: Cytochrome P450 1A2 (Homo sapiens) (UniProt P05177); assay: Cytochrome P450 Family 1 Subfamily A Member 2 (CYP1A2) small molecule antagonists: luciferase reporter qHTS assay (AID 1671199); further: nearly all actives have a fitted effect of over 50% in size; further: potency means the concentration at half of the fitted maximal effect; on activity change, negative = inhibition: series mostly up to about 120 µM
Cytochrome P450 1A2 (Homo sapiens), sequence (P05177 whole entry, looked up): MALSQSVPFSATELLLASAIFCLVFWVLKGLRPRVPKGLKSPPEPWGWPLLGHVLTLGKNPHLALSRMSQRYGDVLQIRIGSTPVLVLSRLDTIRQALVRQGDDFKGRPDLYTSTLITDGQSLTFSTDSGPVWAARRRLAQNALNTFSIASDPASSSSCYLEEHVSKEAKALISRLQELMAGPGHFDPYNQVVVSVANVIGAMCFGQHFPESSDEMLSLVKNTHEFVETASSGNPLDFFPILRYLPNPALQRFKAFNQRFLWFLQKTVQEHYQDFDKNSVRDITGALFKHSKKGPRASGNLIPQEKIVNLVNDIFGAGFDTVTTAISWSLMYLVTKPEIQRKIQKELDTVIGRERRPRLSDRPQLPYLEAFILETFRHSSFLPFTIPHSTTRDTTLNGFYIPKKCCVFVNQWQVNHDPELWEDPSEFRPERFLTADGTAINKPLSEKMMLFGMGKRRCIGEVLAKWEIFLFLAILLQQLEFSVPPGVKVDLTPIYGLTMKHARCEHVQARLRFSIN
Procedure, shortened: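 Enzymatic CYP1A2 assay, human, luminescent: 10 min compound–enzyme–substrate preincubation, 1 h NADPH-dependent turnover, 20 min detection step, room temperature throughout. Reduced light indicates lower CYP1A2 activity.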
On the % scale 0 is the no-effect control and ±100 the full control effect.

CCC(C)(CCC(C)C)C(=O)[O-].CCC(C)(CCC(C)C)C(=O)[O-].[Zn+2] (stereo not drawn)
inactive: Potency [1] | Potency [4] | Potency [5]
active: Potency [2] 17.8 µM | Potency [3] 17.8 µM

CCCCCCCCCCCCCCCCCCN(C)C
inactive: Potency [1] | Potency [2] | Potency [3] | Potency [4] | Potency [5]

COC(/C=C(\C)CCC=C(C)C)OC
inactive: Potency [1] | Potency [2] | Potency [3] | Potency [6] | Potency [5]

O=S1(=O)CCCC1
inactive: Potency [1] | Potency [2] | Potency [3] | Potency [5]
active: Potency [6] 40.2 µM

OCCCCCCCl
inactive: Potency [1] | Potency [2] | Potency [3] | Potency [6] | Potency [5]

C1=CCC(c2ccccc2)CC1 (stereo not drawn)
inactive: Potency [1] | Potency [2] | Potency [3] | Potency [4] | Potency [5]

O=C(O)C(=O)Nc1cccc(-c2nn[nH]n2)c1
inactive: Potency [1] | Potency [2] | Potency [3] | Potency [4] | Potency [5]

CCCCCCCC/C=C\CCCCCCCC(=O)OC[C@@H](O)[C@H]1OC[C@H](O)[C@H]1O
inactive: Potency [1] | Potency [2] | Potency [6] | Potency [5]
active: Potency [3] 31.7 µM

N#CCCOCCOCCC#N
inactive: Potency [1] | Potency [2] | Potency [3] | Potency [4] | Potency [5]
active: Potency [6] 39.9 µM

NC(Cc1c[nH]c2ccccc12)C(=O)O (stereo not drawn)
active: Potency [1] 17.5 µM | Potency [2] 24.7 µM | Potency [3] 31.1 µM
inactive: Potency [4]

CCCCCC(=O)OCC
inactive: Potency [1] | Potency [2] | Potency [3] | Potency [4] | Potency [5]

CC(=O)OCCCc1ccccc1
inactive: Potency [1] | Potency [2] | Potency [3] | Potency [6] | Potency [4] | Potency [5]

CCCCCCCCC(=O)OCC
inactive: Potency [1] | Potency [2] | Potency [3] | Potency [6] | Potency [5]

Cc1ccccc1N1CCN(CCc2nnc3n2CCCC3)CC1
inactive: Potency [2] | Potency [3] | Potency [4] | Potency [5]
active: Potency [1] 13.8 µM

CCCCCCCCCCCCOC(C)=O
inactive: Potency [1] | Potency [2] | Potency [3] | Potency [4] | Potency [5]

C=CCCCCCCCCCCC
inactive: activity change, negative = inhibition [1] -22.8% [at 10.5 µM] | activity change, negative = inhibition [2] 11.6% [at 10.5 µM] | activity change, negative = inhibition [3] -1.77% [at 10.5 µM] | activity change, negative = inhibition [6] -6.04% [at 10.5 µM] | activity change, negative = inhibition [4] 6.79% [at 6.97 µM] | activity change, negative = inhibition [5] 4% [at 10.5 µM]

CCC(C)(C)C1CCC(=O)CC1
inactive: Potency [1] | Potency [2] | Potency [3] | Potency [4] | Potency [5]

C[Si]1(C)N[Si](C)(C)N[Si](C)(C)N1
inactive: Potency [1] | Potency [4]
active: Potency [2] 50.2 µM | Potency [3] 63.3 µM | Potency [5] 6.33 µM

CC(=O)OC(C(=O)c1ccccc1)c1ccccc1 (stereo not drawn)
active: Potency [1] 35.7 µM | Potency [2] 8.98 µM | Potency [3] 31.9 µM | Potency [6] 40.1 µM
inactive: Potency [5]

CC(C)SCc1ccco1
inactive: Potency [1] | Potency [2] | Potency [3] | Potency [6] | Potency [5]

O=C(O)CCNC(=O)c1ccccc1
inactive: Potency [1] | Potency [2] | Potency [3] | Potency [4] | Potency [5]

CC(CC(=O)O)CC(C)(C)C (stereo not drawn)
inactive: Potency [1] | Potency [2] | Potency [3] | Potency [6] | Potency [5]

Cc1cc(O)c2c(c1)C(=O)c1cccc(O)c1C2=O
inactive: Potency [1] | Potency [2] | Potency [3] | Potency [5]
active: Potency [6] 15.5 µM

CCOC(=O)CC(CC(=O)OCC)(OC(C)=O)C(=O)OCC
inactive: Potency [1] | Potency [4] | Potency [5]
active: Potency [2] 12.6 µM | Potency [3] 28.3 µM

FC(F)(F)/C(=N\OCC1OCCO1)c1ccc(Cl)cc1
inactive: Potency [1] | Potency [4] | Potency [5]
active: Potency [2] 1.59 µM | Potency [3] 31.7 µM

COc1cc(C=O)ccc1OC(=O)C(C)C
inactive: Potency [1] | Potency [4] | Potency [5]
active: Potency [2] 39.9 µM | Potency [3] 35.6 µM

CCCCCCCCCCCCCCCCI
inactive: activity change, negative = inhibition [1] -2.1% [at 23.6 µM] | activity change, negative = inhibition [2] -28.1% [at 23.6 µM] | activity change, negative = inhibition [3] -1.09% [at 23.6 µM] | activity change, negative = inhibition [6] -13.6% [at 23.6 µM] | activity change, negative = inhibition [5] -0.102% [at 23.6 µM]

C=CCOc1c(Br)cc(C(C)(C)c2cc(Br)c(OCC=C)c(Br)c2)cc1Br
active: Potency [2] 24.6 µM
inactive: Potency [1] | Potency [3] | Potency [6] | Potency [5]

C1=C\CC/C=C\CC/1
inactive: Potency [1] | Potency [3] | Potency [6] | Potency [4] | Potency [5]

CCOC(=O)CCCCCCCCC(=O)OCC
inactive: Potency [1] | Potency [4] | Potency [5]
active: Potency [3] 31.7 µM | Potency [6] 44.8 µM

CC(=O)Nc1ccc(C)cc1
active: Potency [6] 39.6 µM
inactive: Potency [1] | Potency [3] | Potency [4] | Potency [5]

CCCCCC1CCCC(=O)O1 (stereo not drawn)
inactive: Potency [1] | Potency [3] | Potency [4] | Potency [5]

CC(C)COC(=O)CC(C(=O)OCC(C)C)S(=O)(=O)O (stereo not drawn)
active: Potency [3] 31.7 µM
inactive: Potency [1] | Potency [6] | Potency [5]

CC(C)COC(=O)COc1ccc(Cl)cc1Cl
active: Potency [3] 31.7 µM | Potency [6] 20 µM
inactive: Potency [1] | Potency [5]

Nc1cc(C(=O)O)ccc1Cl
inactive: Potency [1] | Potency [3] | Potency [6] | Potency [4] | Potency [5]

COC(OC)C(C)c1ccccc1 (stereo not drawn)
inactive: Potency [1] | Potency [3] | Potency [4] | Potency [5]
